From PubChem BioAssay (Tox21) come the findings set out here.

Results filed as inconclusive are left out. The source made the active and inactive calls. Calls come from the whole dose curve; as a rule, active = well fitted cell-killing curve with a large enough effect in the repeat runs; inconclusive = weak or mixed curves, or effect the other way; inactive = flat fitted curve, though single readings scatter.

A short description of assay [1]: cAMP Responsive Elements (CRE) small molecule antagonists, cell-based qHTS assay: qHTS cell viability counter screen (AID 2060913). Note: nearly all actives have a fitted effect of over 40% in size. The conditions noted are these: CRE-bla HEK293T viability, CellTiter-Glo luminescence, 5 h; series mostly up to 92.4 µM. The essentials: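 Cytotoxicity counter screen multiplexed with the CRE-bla antagonist read: HEK293T cells in DMEM with dialyzed FBS and 25 mM HEPES were treated 3 hrs under 0.25 uM final NKH477, then viability measured by CellTiter-Glo luminescence.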

A short description of assay [2]: cAMP Responsive Elements (CRE) small molecule agonists, cell-based qHTS assay: qHTS cell viability counter screen (AID 2060914). Note: nearly all actives have a fitted effect of over 50% in size. As to conditions: CRE-bla HEK293T viability, CellTiter-Glo luminescence, 5 h; series mostly up to 92.4 µM. The essentials:
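In the same wells as the reporter read, viability of CRE-bla HEK 293T cells was quantified by CellTiter-Glo luminescence after a 3 h compound exposure.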
Potency is the fitted concentration of half-maximal effect.

As for `CCC[CH2][Sn]([Cl])([Cl])[Cl]`, the Potency entry in assay [1] and in assay [2] was “inactive” each time.
With `O=C1C(I)=CC(=C(c2cc(I)c(O)c(I)c2)c2ccccc2C(=O)O)C=C1I`, the Potency result in assay [1] and in assay [2] was “inactive” each time.
As to `CCOP(=S)(OCC)SCn1nnc2ccccc2c1=O`, the Potency result in assay [1] and in assay [2] was “inactive” each time.
For `COP(=O)(OC)O/C(C)=C/C(=O)N(C)C`, the Potency result in assay [1] and in assay [2] was “inactive” in each case.
Regarding `C[C@H]1CC[C@@H]2[C@@H](C)[C@H]3[C@H](C[C@H]4[C@@H]5CC=C6CC(O[C@@H]7O[C@H](CO)[C@H](O)[C@H](O[C@@H]8O[C@H](CO)[C@@H](O)[C@H](O)[C@H]8O)[C@H]7O[C@H]7O[C@@H](C)[C@H](O)[C@@H](O)[C@H]7O)CC[C@]6(C)[C@H]5CC[C@]34C)N2C1` (stereo partly specified), the Potency result in assay [1] and in assay [2] was “inactive” each time.
In the case of `CCC1(c2ccccc2)C(=O)N=C(O)NC1=O` (stereo unspecified), the Potency result in assay [1] and in assay [2] was “inactive” each time.
As for `CCC(C)(C#N)N=NC(C)(C#N)CC` (stereo unspecified), the Potency result in assay [1] and in assay [2] was “inactive” in each case.
Regarding `CCn1cc[n+](C)c1` (tested in a mixture with another compound), the Potency result in assay [1] and in assay [2] was “inactive” each time.
For the compound `Cc1ccc(N(SC(F)(Cl)Cl)S(=O)(=O)N(C)C)cc1`, the Potency result in assay [1] and in assay [2] was “inactive” throughout.
On to `FC(F)OC(F)(F)C(F)Cl` (stereo unspecified), for which the Potency entry in assay [1] and in assay [2] was “inactive” throughout.
Regarding `CCOP(=S)(OCC)Oc1ccc(Cl)cc1Cl`, the Potency result in assay [1] and in assay [2] was “inactive” throughout.
Turning to `C=CC(=O)OCC(C)O` (stereo unspecified), the Potency result in assay [1] and in assay [2] was “inactive” each time.
As for `ClCc1cccc(Cl)c1`, the Potency result in assay [1] and in assay [2] was “inactive” throughout.
For `O=C(O)C(Br)(Br)Br`, the Potency entry in assay [1] and in assay [2] was “inactive” each time.
As for `CCC[CH2][Sn]([CH2]CCC)([CH2]CCC)[O]C(=O)c1ccccc1`, the Potency was 5.7 µM (active) in assay [1] and 5.45 µM (active) in assay [2].
Take `Cc1ncc(C[n+]2csc(CCO)c2C)c(N)n1`: the Potency result in assay [1] and in assay [2] was “inactive” throughout.
`C[C@H]1CCC[C@H](O)CCCCCc2cc(O)cc(O)c2C(=O)O1`: the Potency result in assay [1] and in assay [2] was “inactive” each time.
For the compound `CCOC(=O)COc1cc(-c2nn(C)c(OC(F)F)c2Cl)c(F)cc1Cl`, the Potency entry in assay [1] and in assay [2] was “inactive” each time.
Turning to `CNC(=O)O/N=C(\C)SC`, the Potency result in assay [1] and in assay [2] was “inactive” each time.
For the compound `CC(C)OC(=O)Nc1ccccc1`, the Potency result in assay [1] and in assay [2] was “inactive” in each case.
`N#Cc1c2ccccc2cc2ccccc12`: the Potency entry in assay [1] and in assay [2] was “inactive” each time.
Regarding `O.O.O.O.O.O.O=S(=O)([O-])[O-].[Ni+2]`, the Potency result in assay [1] and in assay [2] was “inactive” in each case.
With `N#CC(Cl)(Cl)Cl`, the Potency entry in assay [1] and in assay [2] was “inactive” throughout.
With `CN(N=O)c1ccccc1`, the Potency result in assay [1] and in assay [2] was “inactive” in each case.
Take `C[C@]12C=CC3=C4CCC(=O)C=C4CC[C@H]3[C@@H]1CC[C@@H]2O`: the Potency entry in assay [1] and in assay [2] was “inactive” each time.
`O=C(O)CC(O)(CC(=O)O)C(=O)O`: the Potency entry in assay [1] and in assay [2] was “inactive” each time.
`COc1cc(CC(C)N)cc2c1OCO2` (stereo unspecified): the Potency entry in assay [1] and in assay [2] was “inactive” each time.
For the compound `N#CCc1ccc(Cl)cc1`, the Potency entry in assay [1] and in assay [2] was “inactive” throughout.
Turning to `CCCCCBr`, the Potency result in assay [1] and in assay [2] was “inactive” each time.
Take `CC(C)(C)NCC(O)c1cc(Cl)c(N)c(C(F)(F)F)c1` (stereo unspecified): the Potency result in assay [1] and in assay [2] was “inactive” each time.
Consider `C/C=C/c1ccc2c(c1)OCO2`, for which the Potency result in assay [1] and in assay [2] was “inactive” in each case.
On to `Cc1cccc(C#N)c1`, for which the Potency entry in assay [1] and in assay [2] was “inactive” in each case.
Consider `CCN(CC)C(C)C(=O)c1ccccc1` (stereo unspecified), for which the Potency result in assay [1] and in assay [2] was “inactive” in each case.
Turning to `CNC(=O)O/N=C/C(C)(C)SC`, the Potency entry in assay [1] and in assay [2] was “inactive” each time.
On to `COC(=O)C(Cl)C(=O)OC`, for which the Potency entry in assay [1] and in assay [2] was “inactive” in each case.
On to `C/C(=C\c1ccccc1)[N+](=O)[O-]`, for which the Potency entry in assay [1] and in assay [2] was “inactive” throughout.
For the compound `S=C=NCc1ccccc1`, the Potency entry in assay [1] and in assay [2] was “inactive” each time.
In the case of `CN1C(=O)NC(=O)C(C)(C2=CCCCC2)C1=O` (stereo unspecified), the Potency result in assay [1] and in assay [2] was “inactive” in each case.
In the case of `CCN(CC)C(=O)N[C@@H]1C=C2c3cccc4[nH]cc(c34)C[C@@H]2N(C)C1`, the Potency result in assay [1] and in assay [2] was “inactive” throughout.
As for `O=S(=O)(O)O`, the Potency entry in assay [1] and in assay [2] was “inactive” in each case.
Turning to `CC[C@@H](CO)NC(=O)[C@@H]1C=C2c3cccc4c3c(cn4C)C[C@H]2N(C)C1`, the Potency entry in assay [1] and in assay [2] was “inactive” in each case.
As to `CC(C)c1cccc(C(C)C)c1O`, the Potency result in assay [1] and in assay [2] was “inactive” each time.
Take `CS/C(C)=N/OC(=O)N(C)SN(C)C(=O)O/N=C(\C)SC`: the Potency entry in assay [1] and in assay [2] was “inactive” each time.
For the compound `CC(C)OS(C)(=O)=O`, the Potency entry in assay [1] and in assay [2] was “inactive” in each case.
Consider `CC(=O)C(Cl)(Cl)Cl`, for which the Potency in assay [1] is 26.4 µM (active). Besides, the Potency result in assay [2] is “inactive”.
As for `O=C(NCc1cccnc1)Nc1ccc([N+](=O)[O-])cc1`, the Potency result in assay [1] and in assay [2] was “inactive” throughout.
With `CCCCC(CC)CO[N+](=O)[O-]` (stereo unspecified), the Potency entry in assay [1] and in assay [2] was “inactive” each time.
For the compound `OCC(O)CCl` (stereo unspecified), the Potency entry in assay [1] and in assay [2] was “inactive” throughout.
Consider `CC(C)(N)Cc1ccccc1Cl`, for which the Potency entry in assay [1] and in assay [2] was “inactive” each time.
Take `c1ccc(CN2CCNCC2)cc1`: the Potency entry in assay [1] and in assay [2] was “inactive” throughout.
In the case of `C[C@]12CCC(=O)C=C1CC[C@@H]1[C@@H]2CC[C@]2(C)C(=O)CC[C@@H]12`, the Potency result in assay [1] and in assay [2] was “inactive” each time.
`Sc1ccccc1`: the Potency entry in assay [1] and in assay [2] was “inactive” in each case.
In the case of `CC(C)(C)C(=O)C(Oc1ccc(Cl)cc1)n1cncn1` (stereo unspecified), the Potency entry in assay [1] and in assay [2] was “inactive” throughout.
